Data on 38 compounds can be found in PubChem BioAssay (NCI).

Each structure is given as a SMILES string. The panel holds about 79,000 compounds, 15% with a hit somewhere; the sample as a whole holds those more often. A number with no mark means an inactive call. The source made the active and inactive calls. No stated cut-off is given here; in the data, active means growth inhibition above about 70%; inactive means the rest.

Assay [1] can be described thus: NCI Yeast Anticancer Drug Screen. Data for the rad50 strain (AID 155).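 Further: 0% = growth of vehicle-only cultures of the same strain.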 Conditions: S. cerevisiae rad50 strain growth inhibition; at 50.0 µM; active compounds read high. The method, boiled down:
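Readout: growth inhibition relative to vehicle-treated cultures. Compound exposure was carried out in a genetically defined yeast strain deficient in DNA damage repair.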

The nature of assay [2]: NCI Yeast Anticancer Drug Screen. Data for the mec2-1 strain (AID 157). Conditions: S. cerevisiae mec2-1 strain, at 50.0 µM, active compounds read high. The method, boiled down:
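Compounds were applied to mec2-1 yeast cells. Their growth was then compared with that of vehicle-treated cultures to give growth inhibition.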

Assay [3] is described as follows: NCI Yeast Anticancer Drug Screen. Data for the sgs1 mgt1 strain (AID 161).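 Further: 0% = growth of cultures given vehicle only.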 As to conditions: S. cerevisiae sgs1 mgt1 strain, at 50.0 µM, active compounds read high. The method, boiled down:
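Percent growth inhibition was derived by comparing compound-exposed mutant yeast with vehicle-exposed cultures. The strain carries alterations in DNA damage repair.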

Assay [4] is described as follows: NCI Yeast Anticancer Drug Screen. Data for the cln2 rad14 strain (AID 165).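 Further: 0% = growth equal to vehicle treated cultures.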 As to conditions: S. cerevisiae cln2 rad14 strain, at 50.0 µM, active compounds read high. The essentials:
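Strain: cln2 rad14 yeast, altered in cell cycle control and DNA damage repair. Read-out: growth inhibition vs vehicle.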

The nature of assay [5]: NCI Yeast Anticancer Drug Screen. Data for the bub3 strain (AID 167). As to conditions: S. cerevisiae bub3 mutant strain, at 50.0 µM, active compounds read high. The method, boiled down: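 Readout: yeast growth inhibition, expressed relative to vehicle-only wells. The test organism is a mutant strain from a panel with lesions in DNA repair or checkpoint genes.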
Assay [6] can be described thus: NCI Yeast Anticancer Drug Screen. Data for the mlh1 rad18 strain (AID 175). Conditions: S. cerevisiae mlh1 rad18 strain growth inhibition; at 50.0 µM; active compounds read high. The essentials:
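A repair-deficient yeast strain is exposed to test compound, and growth is scored relative to vehicle-treated controls.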

As to `CN(C)CCCNc1nc2cc(Cl)ccc2o1`, the growth inhibition is -7.1% in assay [1]; -9.85% in assay [2]; -5.7% in assay [3]; -38.6% in assay [4]; 6.7% in assay [5]; -2.4% in assay [6].
Consider `CC(=O)OCC(OC(C)=O)C1OC2OC(C)(C)OC2C1OS(C)(=O)=O` (stereo not drawn), for which the growth inhibition in assay [1] is 15.2%; in assay [2], 10.3%; in assay [3], 17.6%; in assay [4], -27.6%; in assay [5] it was 28.6%; in assay [6] it was 4.95%.
With `Cc1cc(Nc2ccc(S(=O)(=O)O)c3cc(S(=O)(=O)O)cc(S(=O)(=O)O)c23)c2ccccc2n1`, the growth inhibition is -14.1% in assay [1]; 4.3% in assay [2]; 3.2% in assay [3]; -10.9% in assay [4]; 6% in assay [5]; 8.7% in assay [6].
`O=C(Nc1ccc(Cl)cc1C(=O)O)c1ccc([N+](=O)[O-])cc1`: the growth inhibition is 23.1% in assay [1]; 18.2% in assay [2]; 26.7% in assay [3]; 38.8% in assay [4]; 23.9% in assay [5]; 53.2% in assay [6].
For `CC1CC(C)(C)OC(C2CC=CCC2)O1` (stereo not drawn), the growth inhibition was -12.7% in assay [1]; -19.6% in assay [2]; -13.8% in assay [3]; -1.95% in assay [4]; 2.35% in assay [5]; 2.7% in assay [6].
As for `O=C(NCCCCC[N+](CCCCCNC(=O)c1ccccc1)(CCCCCNC(=O)c1ccccc1)CCCCCNC(=O)c1ccccc1)c1ccccc1`, the growth inhibition in assay [1] is 3.65%; in assay [2] it was 10.4%; in assay [3], -15.2%; in assay [4], -2.2%; in assay [5], -1.65%; in assay [6], -7.85%.
For the compound `NCCNc1ncnc2ccc(Cl)cc12`, the growth inhibition in assay [1] was -30.9%; in assay [2] it was -13.1%; in assay [3], -22.4%; in assay [4], -30.5%; in assay [5] it was -38.8%; in assay [6] it was 5.4%.
Regarding `O=[N+]([O-])c1ccsc1Cl`, the growth inhibition in assay [1] was -7.85%; in assay [2] it was -3.6%; in assay [3] it was -14.6%; in assay [4], -40.2%; in assay [5], -4.1%; in assay [6] it was -5.05%.
In the case of `O=S(=O)(O)CC(NCc1ccccc1)c1ccccc1` (stereo not drawn), the growth inhibition in assay [1] was -28.9%; in assay [2] it was -0.45%; in assay [3] it was -19.6%; in assay [4], -36.9%; in assay [5], 13.8%; in assay [6], -5%.
For the compound `NC(Cc1cccnn1)C(=O)O` (stereo not drawn), the growth inhibition was -29.2% in assay [1]; -22.8% in assay [2]; -29.2% in assay [3]; -58.9% in assay [4]; -25.4% in assay [5]; -5.25% in assay [6].
Take `Cn1c(N)c(NC(=S)NCC2CCCCC2)c(=O)n(C)c1=O`: the growth inhibition in assay [1] was -2.8%; in assay [2], -5%; in assay [3] it was -1.2%; in assay [4] it was -9.6%; in assay [5], -3.6%; in assay [6], 1.5%.
For the compound `CCOC(=O)c1cc(C)nc2ccc(Br)cc12`, the growth inhibition is -3.2% in assay [1]; 3.45% in assay [2]; -11.2% in assay [3]; -5.85% in assay [4]; 4.2% in assay [5]; -11.7% in assay [6].
With `O=C1c2cccc3cccc(c23)C(=O)N1CCO`, the growth inhibition is 50.6% in assay [1]; 22.2% in assay [2]; 39.9% in assay [3]; 17.9% in assay [4]; 16.2% in assay [5]; 33.2% in assay [6].
Take `C=CC1CNCCC1CC(=O)OCC` (stereo not drawn): the growth inhibition in assay [1] is -16.6%; in assay [2] it was -5.55%; in assay [3], 3%; in assay [4] it was -12.4%; in assay [5] it was 4.45%; in assay [6] it was -24.4%.
For the compound `CC1=C(C)C(=O)OC1`, the growth inhibition was -3.55% in assay [1]; -12.3% in assay [2]; -0.9% in assay [3]; 6% in assay [4]; 9.85% in assay [5]; -24.5% in assay [6].
With `CC1(O)C(=O)N(Cc2ccccc2)c2ccccc21` (stereo not drawn), the growth inhibition in assay [1] is 25.6%; in assay [2] it was -5%; in assay [3], -5.2%; in assay [4], -8.5%; in assay [5] it was -10.4%; in assay [6], 4.05%.
Regarding `CC(C)OP(=O)(O)CCl`, the growth inhibition in assay [1] was -16.9%; in assay [2], -12.6%; in assay [3], -24.4%; in assay [4] it was -11.4%; in assay [5] it was -13.6%; in assay [6], -26.3%.
Consider `Nc1nnc(-c2ccc(-c3nnc(N)o3)cc2)o1`, for which the growth inhibition in assay [1] was -33.6%; in assay [2], -12.9%; in assay [3], -8.55%; in assay [4], -31.1%; in assay [5], 4.05%; in assay [6], -7.25%.
On to `O=c1c2ccccc2c2ccccc2n1C(c1ccccc1)c1ccccc1`, for which the growth inhibition in assay [1] is -43%; in assay [2] it was -4.9%; in assay [3] it was 3.25%; in assay [4], -12.6%; in assay [5], -11.5%; in assay [6], -2%.
Regarding `Cc1nc([N+](=O)[O-])cn1CC(Cl)Cn1cc([N+](=O)[O-])nc1C`, the growth inhibition in assay [1] is -4.65%; in assay [2], -12.4%; in assay [3] it was -18.7%; in assay [4] it was 9.7%; in assay [5], -25.1%; in assay [6] it was 14.2%.
Turning to `O=C(O)c1c(I)cc(I)c(O)c1I`, the growth inhibition was -1% in assay [1]; -13.5% in assay [2]; 1.75% in assay [3]; 7.65% in assay [4]; 10.9% in assay [5]; -6.9% in assay [6].
Take `Cc1cc(N(CCC#N)CCC#N)ccc1/C(N=Nc1ccc(Cl)cc1)=N\NC(=O)c1cc(Cl)ccc1O`: the growth inhibition in assay [1] was -16.6%; in assay [2], -16.1%; in assay [3], -31.1%; in assay [4], -20.2%; in assay [5], -29.6%; in assay [6], -59.5%.
As for `O=C(Nc1ccc(Br)cc1)C(=O)C(C(=O)c1ccccc1F)C1OC(=O)c2ccccc21` (stereo not drawn), the growth inhibition in assay [1] is -17.6%; in assay [2], -1.65%; in assay [3], -13.8%; in assay [4] it was -50.9%; in assay [5], -5.4%; in assay [6], 7%.
For the compound `NC(=O)C(Cl)=C(Cl)Cl`, the growth inhibition in assay [1] is 2.85%; in assay [2], 10.4%; in assay [3], -2%; in assay [4], -4.75%; in assay [5], -4.8%; in assay [6] it was 1.65%.
`O=C1C=C(N2CCCC2)c2ccccc21`: the growth inhibition in assay [1] is 15.4%; in assay [2], -9.25%; in assay [3], 3.85%; in assay [4] it was -18.9%; in assay [5], -27.6%; in assay [6], 12.8%.
Regarding `COc1cc2cc(OC)c3cc4c(cc3c2c(OC)c1OC)OCO4`, the growth inhibition is 12.2% in assay [1]; 11.1% in assay [2]; 19.2% in assay [3]; 7.3% in assay [4]; 6.6% in assay [5]; 5.65% in assay [6].
`CCOC(=O)c1ccc2c(c1)CCC(C)(C)O2`: the growth inhibition in assay [1] is -5.55%; in assay [2], -4.8%; in assay [3] it was 7.3%; in assay [4] it was -13.9%; in assay [5], 11.5%; in assay [6], -7.15%.
With `Cc1cc(Cl)c2ccc(Cl)c(C)c2n1`, the growth inhibition is 6.65% in assay [1]; -8.55% in assay [2]; 3.65% in assay [3]; -11.1% in assay [4]; 5.4% in assay [5]; 0.15% in assay [6].
For `CC(C)CNc1ncnc2c1cnn2C`, the growth inhibition in assay [1] is -1.65%; in assay [2], 2.9%; in assay [3], -1.65%; in assay [4] it was -3.15%; in assay [5], 9.8%; in assay [6], -8.45%.
With `CC(=O)c1ccc(N=C2C=CC(=O)O2)cc1`, the growth inhibition in assay [1] is 6.85%; in assay [2], -14.9%; in assay [3] it was -11.1%; in assay [4] it was -21.5%; in assay [5] it was -4.65%; in assay [6] it was 7.65%.
As for `[N-]=[N+]=NCC(O)Cn1cnc2c(NC(=O)c3ccccc3)ncnc21` (stereo not drawn), the growth inhibition in assay [1] is -14.7%; in assay [2] it was -0.15%; in assay [3], 0.85%; in assay [4], -16.1%; in assay [5] it was 8.6%; in assay [6], 7.2%.
In the case of `Cc1sc2c(c1C)/C(=N\O)c1cccn1-2`, the growth inhibition is -0.05% in assay [1]; -3.4% in assay [2]; 34% in assay [3]; 26% in assay [4]; 14.4% in assay [5]; -11.6% in assay [6].
For `N#CC(C(=O)C(=O)Nc1cccc(Cl)c1)c1ccccc1` (stereo not drawn), the growth inhibition was -4.55% in assay [1]; -6.9% in assay [2]; -19% in assay [3]; -89.1% in assay [4]; -11.8% in assay [5]; -4.2% in assay [6].
Take `Cc1ccc(Nc2c3ccccc3nc3ccccc23)cc1C`: the growth inhibition is 98.8% (active) in assay [1]; 95.8% (active) in assay [2]; 97.7% (active) in assay [3]; 90.6% (active) in assay [4]; 90.2% (active) in assay [5]; 98.5% (active) in assay [6].
`CC(=O)Nc1nnnn1C`: the growth inhibition in assay [1] is -3.05%; in assay [2], -2.3%; in assay [3], 0.45%; in assay [4], -40.1%; in assay [5] it was -1.9%; in assay [6], -10.9%.
As for `FC(F)C(F)(F)N1c2ccccc2Sc2ccccc21`, the growth inhibition was 27.6% in assay [1]; -6.2% in assay [2]; 19.9% in assay [3]; 6.9% in assay [4]; 27.1% in assay [5]; 60.1% in assay [6].
Consider `O=C(NC(Cc1ccc(O)cc1)C(=O)O)SCc1ccccc1` (stereo not drawn), for which the growth inhibition in assay [1] is -25.6%; in assay [2], 21%; in assay [3], 22.9%; in assay [4] it was -52.5%; in assay [5], 22.9%; in assay [6], -12%.
As to `CCOC(=O)C1C(c2cc(OC)c(OC)c(OC)c2)c2cc3c(cc2OC1(C)OC)OCO3` (stereo not drawn), the growth inhibition in assay [1] was 5.55%; in assay [2], 5.4%; in assay [3], -0.15%; in assay [4] it was -1.3%; in assay [5], -5.25%; in assay [6] it was 19.1%.
